High-throughput results deposited in PubChem by National Center for Advancing Translational Sciences (NCATS).
Hits are enriched below; roughly 11% of the tested compounds scored in any of these assays.
Pf growth 96h = P. falciparum growth inhibition at 96 hours. P. falciparum luciferase reporter growth, 96 h. Potency, µM (series often up to 28.7 µM), for the others: top-dose activity change, negative = inhibition, hits mostly inhibitors. hit rate 6.9% among 320,000. AID 504834
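Compounds incubated with erythrocytes infected by luciferase-expressing P. falciparum (2% hematocrit, 0.05% parasitemia final) for 96 hours, 37 C in 5% CO2. Growth inhibition scored as decreased luciferase luminescence.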
Pf growth 48h = inhibits P. falciparum growth in the first generation, 48 h; P. falciparum luciferase growth in erythrocytes, 48 h; Potency, µM (doses to about 28.7 µM), inactives show at the highest dose activity change, negative = inhibition, usual class: inhibitors; hit rate 5.9% among 310,000
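Luciferase-expressing P. falciparum in infected erythrocytes (2% hematocrit, 0.1% parasitemia final) in RPMI 1640/0.5% Albumax were exposed to compound for 48 hours at 37 C, 5% CO2; growth read as luminescence.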
AmpC detergent = blocks E. coli AmpC beta-lactamase in detergent assay; AmpC hydrolysis of nitrocefin, absorbance 480 nm, 0.01% Triton; Potency, µM (series often up to 114 µM), inactives show at the highest dose activity change, negative = inhibition, usual class: inhibitors; hit rate 0.041% among 370,000;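 also: 0% = no-compound wells and -100% = no-enzyme wells; nearly all actives have a fitted effect of over 25% in size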
Target sequence (P00811 whole entry, looked up): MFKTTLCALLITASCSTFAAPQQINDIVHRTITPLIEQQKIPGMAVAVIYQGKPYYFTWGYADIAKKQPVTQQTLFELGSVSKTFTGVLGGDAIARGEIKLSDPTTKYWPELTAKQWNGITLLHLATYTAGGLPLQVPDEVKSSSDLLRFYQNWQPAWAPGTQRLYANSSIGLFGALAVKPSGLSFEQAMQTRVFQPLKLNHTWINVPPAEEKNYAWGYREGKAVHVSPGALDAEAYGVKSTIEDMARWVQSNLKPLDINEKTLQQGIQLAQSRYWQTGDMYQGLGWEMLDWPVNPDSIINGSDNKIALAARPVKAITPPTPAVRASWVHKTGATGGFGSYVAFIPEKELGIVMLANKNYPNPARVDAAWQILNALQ
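20 mM phosphate pH 7.0 + 0.01% (detergent screen) or 0.0001% Triton X-100; 5.3 nM AmpC reagent; cpd preinc 15 min RT; nitrocefin (800 uM stock) to start; A480 q20 s × 4 min; Activity was normalised to no-enzyme and no-compound control wells.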
AMA1-RON2 inh = inhibitors of Plasmodium falciparum AMA1-RON2 interaction; AlphaScreen AMA1-biotinylated RON2 peptide binding; Potency, µM (series often up to 58.2 µM), for the others: top-dose activity change, negative = inhibition, actives largely listed as inhibitors; hit rate 0.2% among 360,000; AID 720542;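 also: 0% = vehicle wells and -100% = peptide control; nearly all actives have a fitted effect of over 45% in size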
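AMA1 (3D7) with his tag at 25 nM final met compounds first, then biotinylated RON2 peptide at 25 nM; detection used donor plus acceptor beads, 10 µg/mL apiece, read by AlphaScreen after 30 min at room temperature.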
HCV inhibitor = HCV inhibition; hit rate 3.4% among 340,000; Potency, µM (titrated, usually from 41.8 µM), for inactives: top-dose activity change, negative = inhibition, most hits filed as inhibitors; Huh7.5.1 HCVcc-Cre infection, luciferase reporter, 44 h
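Reporter virus HCVcc-Cre (~0.5 moi) infects cells exposed to compound; seeding density 1,000 cells/well with 4 h settling beforehand. Luminescence, 15 sec read, taken 44 h post-infection following a 15 min RT substrate incubation.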
AmpC no deterg = AmpC beta-lactamase inhibition without detergent. AmpC nitrocefin hydrolysis, absorbance 480 nm, 0.0001% Triton. Potency, µM (titrated, usually from 57.1 µM), for inactives: at the top dose activity change, negative = inhibition, actives largely listed as inhibitors. hit rate 0.52% among 330,000. AID 485341;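 also: plate controls were no compound for no effect and no enzyme for full effect; nearly all actives have a fitted effect of over 20% in size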
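AmpC (5.3 nM in the dispensed reagent) in 20 mM phosphate pH 7.0 with 0.01% (detergent screen) or 0.0001% Triton X-100 was preincubated with compounds for 15 min at room temperature. Nitrocefin was then added from an 800 uM solution, and hydrolysis was followed at 480 nm.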
Starred values were filed as active, the others as inactive; ? = inconclusive; nt = not tested or not shown; [ ] = another dose, or the depositor's remark. Calls follow the shape of the dose curve; as a rule, active = well fitted curve in the direction sought with a large enough effect; inconclusive = small, poorly fitted or top-dose-only effect, or another doubt; inactive = no such curve, though single readings can be large; an effect the other way counts as inactive or inconclusive. Unless noted, % is scaled to controls: 0 for no effect and ±100 for the full control effect; potency is read from the fitted curve at half-maximal effect.

SMILES	Pf growth 96h	Pf growth 48h	AmpC detergent	AMA1-RON2 inh	HCV inhibitor	AmpC no deterg
COCCNC(=S)Nc1cc(OC)c(NC(=O)c2ccco2)cc1OC	14%	18%	-1%	-7%	13µM*	48%
CCN1C(=O)/C(=C\c2ccncc2)SC1=Nc1ccc(C)c(C)c1	1.9µM*	?	2%	-10%	-21%	-22%
O=S(=O)(NCCc1ccccc1F)c1cccc(S(=O)(=O)N2CCOCC2)c1	6.6µM*	-5%	5%	10%	5%	1%
CC1(C)CC(=O)C2=C(C1)N1C(=C(C#N)C2c2ccccc2Cl)N=C(N)c2ccccc21 (stereo unspecified)	60%	13µM*	-4%	-15%	?	-43%
C[C@]12CC(=CO)C(=O)C[C@@H]1CC[C@@H]1[C@@H]2CC[C@@]2(C)[C@H]1CC[C@]2(C)O	nt	nt	50µM*	nt	nt	-26%
COc1ccc2c(-c3ccccc3)cc(=O)[nH]c2c1	nt	?	2%	-3%	1%	-30%
CCCCCOc1ccc(NC(=O)Cc2csc(C)n2)cc1	nt	nt	12%	nt	nt	nt
CCn1c(=O)c(C(=O)CC#N)c(N)n(Cc2ccccc2)c1=O	?	-6%	-5%	17%	-13%	-21%
CN1CCCN(C(c2ccccc2)c2ccc(Cl)cc2)CC1 (stereo unspecified)	6.7µM*	13µM*	?	-8%	1.3µM*	47%
Cc1cc(NC(=O)C2CCCCC2)n(-c2nc3ccccc3[nH]2)n1	nt	9.3µM*	2%	22%	4.5µM*	18%
CC(=O)N1CCC2(CC1)OC(=O)C(C)=C2C(=O)Nc1cc(C)ccc1C	nt	nt	14%	nt	nt	nt
NC(=O)c1sc2nc3c(c(-c4ccco4)c2c1N)CCC3	13%	-3%	?	0%	22µM*	-33%
CC(C)OCCCN1C(=O)c2[nH]nc(-c3ccccc3O)c2C1c1cccc(OCc2ccccc2)c1 (stereo unspecified)	nt	nt	11%	nt	nt	nt
Oc1c(C(c2ccc(F)cc2)N2CCCC2)sc2nc(-c3ccco3)nn12 (stereo unspecified)	nt	nt	0%	nt	nt	nt
C=CCNC(=O)c1oc2ccc(S(=O)(=O)N(CC)CC)cc2c1C	10µM*	?	5%	12%	-9%	3%
Cc1c(NC(=O)CCCCCN2C(=O)C3C4C=CC(C4)C3C2=O)c(=O)n(-c2ccccc2)n1C (stereo unspecified)	9.3µM*	14%	?	-7%	20%	1%
COc1ccccc1Cn1nc(C(=O)O)c2ccccc2c1=O	47%	29%	-10%	8%	-15%	-26%
S=C(Nc1cccc(Cl)c1Cl)Nn1cnnc1	2.3µM*	4%	-5%	12%	1%	-42%
O=C(COc1ccccc1Cl)NCC1(N2CCOCC2)CCCCC1	nt	nt	-1%	nt	nt	nt
Cc1cc(C)c2oc(C(=O)Nc3nc4ccc(Cl)cc4s3)cc(=O)c2c1	nt	nt	2%	nt	nt	nt
Oc1ccccc1/C=N/n1c2ccccc2c2ccccc21	2.6µM*	?	2%	3%	?	28%
O=C(CN1C(=O)CCc2cc(Br)ccc21)Nc1ccc(OC(F)(F)F)cc1	nt	nt	14%	nt	nt	nt
C=C(C)CNC(=S)NNC(=O)CCn1c2cc(Cl)ccc2c2ccc(Cl)cc21	82%	7.4µM*	-13%	14%	-8%	-37%
Cc1nc(SCC#N)c2c(C)c(C)sc2n1	9.3µM*	-8%	-1%	21%	-14%	-2%
COc1ccc(CN2CCN(CCCc3ccccc3)C(CCO)C2)c(O)c1 (stereo unspecified)	2.9µM*	?	-1%	4%	?	20%
SMILES	Pf growth 96h	Pf growth 48h	AmpC detergent	AMA1-RON2 inh	HCV inhibitor	AmpC no deterg
Cc1ccnc(SCC(=O)N2CCN(C(c3ccccc3)c3ccccc3)CC2)n1	15µM*	nt	?	13%	-24%	92%
NS(=O)(=O)c1ccc(Sc2nc3ccccc3s2)c([N+](=O)[O-])c1	-10%	-14%	3%	-28%	22µM*	-44%
O=C1c2ccncc2C(=O)N1CO	10µM*	-7%	-5%	-8%	1%	7%
N=c1n(CCO)c2ccccc2n1Cc1ccccc1	-8%[5.75 µM]	2%	-8%	0%	16%	-18%
CN(Cc1ccccc1Br)C(=O)CSc1nnnn1C1CC1	3.3µM*	?	2%	-5%	-14%	-2%
Cc1cccc(-n2cnc3cc(C(=O)NCc4ccccc4Cl)ccc32)c1	nt	nt	-4%	nt	nt	nt
COC(=O)c1c(-c2cccs2)csc1NC(=O)c1cccnc1	-7%	6%	-9%	30%	11µM*	91%
COc1ccccc1NC(=O)CN1CCCCC1	17%	-3%	-4%	0%	1%	-44%
COc1ccc(CCNC(=O)CCCCCn2c(=O)[nH]c3cc(OC)c(OC)cc3c2=O)cc1OC	nt	nt	5%	nt	nt	nt
CCN(CC)S(=O)(=O)c1ccc2oc(C(=O)NCc3ccccc3OC)c(C)c2c1	nt	nt	0%	nt	nt	nt
O=C1CCCc2nc(N3CCN(C(=O)c4ccco4)CC3)ncc21	9.3µM*	126%	-14%	20%	10%	-19%
COc1ccc(C2c3ccc(O)cc3Oc3ncn4nc(-c5ccncc5)nc4c32)cc1OC (stereo unspecified)	3.3µM*	1.3µM*	-2%	13%	?	24%
Cc1ccccc1NC(=S)NCc1ccco1	0.33µM*	8%	-11%	0%	?	-11%
CN1CCc2c(sc3nc(SCC(=O)N4CCCCC4)n(-c4ccccc4)c(=O)c23)C1	3.3µM*	12µM*	1%	0%	?	102%
CCCCCCCCCCCCCCCC[N+](C)(C)CCl	nt	nt	nt	-10%	12%	nt
Cc1noc(C)c1COc1ccccc1C(=O)N(C)Cc1ccc(C(C)(C)C)cc1	15µM*	12µM*	-7%	-13%	?	133%
COc1ccc(C(CNC(=O)C(CCSC)NC(=O)c2ccccc2Cl)N2CCOCC2)cc1 (stereo unspecified)	11%	14%	0%	-14%	0%	13%
O=C(NC1CC(=O)N(c2ccc(Cl)cc2)C1)c1cc2ccccc2o1 (stereo unspecified)	nt	nt	2%	nt	nt	nt
CCOc1cc2c(C#N)c(N3CCCCC3)nc(N)c2c(N)n1	?	nt	4%	48%	-27%	-23%
Cc1ccc(C)c(NC(=O)C2CCCN(c3nc4ccccc4s3)C2)c1 (stereo unspecified)	nt	nt	1%	nt	nt	nt
COc1ccc(CCNC(=O)C2CCN(S(=O)(=O)c3cnc[nH]3)CC2)cc1OC	?	-3%	3%	13%	?	-12%
C=CCn1c(C)cc(C(=O)CSc2nc3ccccc3[nH]2)c1C	24%	-79%	3%	-13%	6.3µM*	-46%
CCC(=O)N1CCN(c2ccc(NC(=S)NC(=O)c3cccc([N+](=O)[O-])c3)cc2)CC1	7.4µM*	2%	-1%	-7%	-25%	65%
COc1ccc([C@]23Cc4cc(OC)c(OC)cc4C(O2)c2c(cc(C)oc2=O)O3)cc1	0.34µM*	?	?	nt	nt	60%[11.4 µM]
